Common to all, as to experiment: DAPPL (digital affinity profiling via proximity ligation, sequencing); 10 mM Tris-HCl pH 7.5, 50 mM NaCl, 1 mM DTT, 4% glycerol, room temperature, 30 min; GST-TFs on glutathione beads, 16-mer random dsDNA library, 0.1% formaldehyde crosslink after washing; high values mean tight binding
One test concerns the target T1, FEV (Homo sapiens, UniProt Q99581 1-238).
T1 sequence: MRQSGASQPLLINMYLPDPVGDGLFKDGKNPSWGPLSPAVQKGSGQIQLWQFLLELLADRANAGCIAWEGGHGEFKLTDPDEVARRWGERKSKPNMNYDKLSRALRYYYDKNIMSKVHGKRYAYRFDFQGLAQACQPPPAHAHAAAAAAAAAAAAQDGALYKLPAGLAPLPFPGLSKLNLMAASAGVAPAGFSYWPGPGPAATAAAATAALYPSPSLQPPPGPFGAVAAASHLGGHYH
Particulars: protein: recombinant; tags: N-terminal GST; dsDNA, one strand shown. The procedure, abridged:
(§1)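 Binding signal is given per hexamer as its read frequency for a factor divided by its frequency in the tag-only sample. GST-fused human transcription factors were expressed in yeast, captured on glutathione beads, barcoded with DNA and pooled with that sample, then incubated with 200 nmole of a 16-mer random double-stranded DNA library in Tris/NaCl/DTT/glycerol buffer for 30 min at room temperature. The pools were then washed, crosslinked, proximity-ligated, amplified by PCR and sequenced on an Illumina NextSeq500.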

The target of a further test is ETV5 (Homo sapiens, UniProt P41161 1-510). Particulars: protein: recombinant; tags: N-terminal GST; dsDNA, one strand shown. The procedure, abridged:
as §1

In the next test the target is HSF1 (Homo sapiens, UniProt Q00613 1-529). Particulars: protein: recombinant; tags: N-terminal GST; chain copies: 3; dsDNA, one strand shown. The procedure, abridged:
as §1

Another test concerns the target ELF4 (Homo sapiens, UniProt Q99607 1-663). Particulars: protein: recombinant; tags: N-terminal GST; dsDNA, one strand shown. The procedure, abridged:
as §1

The target of the next test is T2, ELK4 (Homo sapiens, UniProt P28324-2 1-405).
T2 sequence: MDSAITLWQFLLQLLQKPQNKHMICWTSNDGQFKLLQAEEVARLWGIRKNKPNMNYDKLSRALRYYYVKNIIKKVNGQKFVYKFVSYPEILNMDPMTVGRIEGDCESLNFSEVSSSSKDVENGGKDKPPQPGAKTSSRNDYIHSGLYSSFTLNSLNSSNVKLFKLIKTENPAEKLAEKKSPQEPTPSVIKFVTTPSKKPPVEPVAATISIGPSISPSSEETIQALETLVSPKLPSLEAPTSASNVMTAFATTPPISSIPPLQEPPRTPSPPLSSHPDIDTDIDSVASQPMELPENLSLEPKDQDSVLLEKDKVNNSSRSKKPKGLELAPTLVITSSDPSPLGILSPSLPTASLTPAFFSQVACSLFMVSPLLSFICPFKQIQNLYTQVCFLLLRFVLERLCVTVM
To be noted: protein: recombinant; tags: N-terminal GST; dsDNA, one strand shown. The procedure, abridged: as §1

The target in a further test is T3, ETV2 (Homo sapiens, UniProt O00321 1-342).
T3 sequence: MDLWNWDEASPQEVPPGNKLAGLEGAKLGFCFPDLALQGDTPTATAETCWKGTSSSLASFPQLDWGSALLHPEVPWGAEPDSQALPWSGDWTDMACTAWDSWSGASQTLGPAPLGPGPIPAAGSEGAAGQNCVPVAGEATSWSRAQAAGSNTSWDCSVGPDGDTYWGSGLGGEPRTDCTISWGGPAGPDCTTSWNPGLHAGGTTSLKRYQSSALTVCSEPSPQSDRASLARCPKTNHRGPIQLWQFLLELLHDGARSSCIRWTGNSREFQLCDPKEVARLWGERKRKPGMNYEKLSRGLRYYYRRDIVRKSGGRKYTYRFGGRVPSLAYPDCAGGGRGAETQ
To be noted: protein: recombinant; tags: N-terminal GST; dsDNA, one strand shown. The procedure, abridged:
as §1

The next test has as its target T4, ELF3 (Homo sapiens, UniProt P78545 1-371).
T4 sequence: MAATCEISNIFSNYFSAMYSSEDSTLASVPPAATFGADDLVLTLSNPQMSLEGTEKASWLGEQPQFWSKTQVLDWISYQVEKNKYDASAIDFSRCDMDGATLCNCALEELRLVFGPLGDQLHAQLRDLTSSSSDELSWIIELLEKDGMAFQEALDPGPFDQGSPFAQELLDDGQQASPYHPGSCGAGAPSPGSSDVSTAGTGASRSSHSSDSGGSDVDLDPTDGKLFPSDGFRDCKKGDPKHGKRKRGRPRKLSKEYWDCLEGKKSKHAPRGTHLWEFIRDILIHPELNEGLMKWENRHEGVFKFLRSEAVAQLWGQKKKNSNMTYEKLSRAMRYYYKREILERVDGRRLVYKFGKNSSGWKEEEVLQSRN
Particulars: protein: recombinant; tags: N-terminal GST; dsDNA, one strand shown. The procedure, abridged:
as §1

For the next test, the target named is ETV1 (Homo sapiens, UniProt P50549 1-477). To be noted: protein: recombinant; tags: N-terminal GST; dsDNA, one strand shown. The procedure, abridged: as §1
Chain of ETV1 (P50549 whole entry): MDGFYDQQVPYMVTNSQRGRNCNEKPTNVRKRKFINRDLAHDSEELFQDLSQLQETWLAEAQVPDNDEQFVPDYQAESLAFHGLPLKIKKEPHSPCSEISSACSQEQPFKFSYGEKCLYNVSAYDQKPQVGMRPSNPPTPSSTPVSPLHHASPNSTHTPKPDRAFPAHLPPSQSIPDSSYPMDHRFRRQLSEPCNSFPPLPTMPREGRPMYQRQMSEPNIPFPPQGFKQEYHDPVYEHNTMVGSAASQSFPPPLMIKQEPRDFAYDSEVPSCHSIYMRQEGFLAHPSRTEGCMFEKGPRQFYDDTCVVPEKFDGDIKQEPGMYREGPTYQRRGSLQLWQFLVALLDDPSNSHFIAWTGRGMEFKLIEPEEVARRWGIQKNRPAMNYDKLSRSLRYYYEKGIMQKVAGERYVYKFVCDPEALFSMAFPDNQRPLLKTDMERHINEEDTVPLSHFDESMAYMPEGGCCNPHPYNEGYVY
Another test concerns the target CRX (Homo sapiens, UniProt O43186 1-299). Particulars: protein: recombinant; tags: N-terminal GST; dsDNA, one strand shown. The procedure, abridged:
as §1

The next test deals with T5, SPIC (Homo sapiens, UniProt Q8N5J4 1-248).
T5 sequence: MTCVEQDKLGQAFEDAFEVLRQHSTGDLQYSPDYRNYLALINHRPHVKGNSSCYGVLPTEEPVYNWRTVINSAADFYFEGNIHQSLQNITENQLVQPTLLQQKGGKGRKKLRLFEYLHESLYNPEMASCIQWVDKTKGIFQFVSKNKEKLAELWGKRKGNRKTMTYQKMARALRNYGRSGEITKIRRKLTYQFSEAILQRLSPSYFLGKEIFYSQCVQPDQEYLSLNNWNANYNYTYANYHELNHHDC
To be noted: protein: recombinant; tags: N-terminal GST; dsDNA, one strand shown. The procedure, abridged:
as §1

Chain of ELF4 (Q99607 whole entry): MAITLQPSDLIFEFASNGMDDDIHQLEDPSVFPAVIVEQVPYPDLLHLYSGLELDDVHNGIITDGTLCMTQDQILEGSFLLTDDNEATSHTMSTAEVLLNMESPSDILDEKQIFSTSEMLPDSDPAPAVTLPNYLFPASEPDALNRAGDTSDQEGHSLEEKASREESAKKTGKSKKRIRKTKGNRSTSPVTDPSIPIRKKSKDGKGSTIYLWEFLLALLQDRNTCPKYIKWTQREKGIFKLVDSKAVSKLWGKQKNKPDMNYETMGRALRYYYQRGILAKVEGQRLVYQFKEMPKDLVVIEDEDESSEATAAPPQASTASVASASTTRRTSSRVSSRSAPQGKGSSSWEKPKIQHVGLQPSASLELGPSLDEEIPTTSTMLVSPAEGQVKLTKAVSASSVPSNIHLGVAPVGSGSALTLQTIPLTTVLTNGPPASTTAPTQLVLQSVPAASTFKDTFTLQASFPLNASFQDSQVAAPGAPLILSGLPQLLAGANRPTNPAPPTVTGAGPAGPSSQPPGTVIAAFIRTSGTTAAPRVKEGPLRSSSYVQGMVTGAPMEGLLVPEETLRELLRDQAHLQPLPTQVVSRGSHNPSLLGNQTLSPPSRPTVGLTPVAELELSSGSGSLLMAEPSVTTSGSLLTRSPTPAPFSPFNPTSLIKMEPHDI
Chain of ETV5 (P41161 whole entry): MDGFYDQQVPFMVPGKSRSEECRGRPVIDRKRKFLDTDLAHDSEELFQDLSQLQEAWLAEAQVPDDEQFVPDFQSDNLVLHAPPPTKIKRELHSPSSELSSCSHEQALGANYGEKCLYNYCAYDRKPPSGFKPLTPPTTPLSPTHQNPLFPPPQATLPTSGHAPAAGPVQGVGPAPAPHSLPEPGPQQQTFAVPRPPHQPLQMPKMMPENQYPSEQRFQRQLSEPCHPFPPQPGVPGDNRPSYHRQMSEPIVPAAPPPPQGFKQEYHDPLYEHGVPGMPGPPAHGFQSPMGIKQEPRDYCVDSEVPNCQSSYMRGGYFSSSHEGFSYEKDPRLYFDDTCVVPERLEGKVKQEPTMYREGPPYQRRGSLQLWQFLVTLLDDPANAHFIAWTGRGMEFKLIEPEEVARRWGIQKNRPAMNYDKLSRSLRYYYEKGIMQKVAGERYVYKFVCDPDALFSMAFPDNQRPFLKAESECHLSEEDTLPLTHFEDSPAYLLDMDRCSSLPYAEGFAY
Chain of CRX (O43186 whole entry): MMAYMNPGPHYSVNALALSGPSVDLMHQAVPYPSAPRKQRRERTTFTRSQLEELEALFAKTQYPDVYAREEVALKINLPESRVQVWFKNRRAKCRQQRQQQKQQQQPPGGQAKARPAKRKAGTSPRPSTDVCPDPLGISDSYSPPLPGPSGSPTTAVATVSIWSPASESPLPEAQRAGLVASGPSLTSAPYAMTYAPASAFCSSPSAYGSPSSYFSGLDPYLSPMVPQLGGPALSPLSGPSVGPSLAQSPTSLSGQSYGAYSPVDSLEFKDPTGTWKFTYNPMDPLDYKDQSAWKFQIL
Chain of HSF1 (Q00613 whole entry): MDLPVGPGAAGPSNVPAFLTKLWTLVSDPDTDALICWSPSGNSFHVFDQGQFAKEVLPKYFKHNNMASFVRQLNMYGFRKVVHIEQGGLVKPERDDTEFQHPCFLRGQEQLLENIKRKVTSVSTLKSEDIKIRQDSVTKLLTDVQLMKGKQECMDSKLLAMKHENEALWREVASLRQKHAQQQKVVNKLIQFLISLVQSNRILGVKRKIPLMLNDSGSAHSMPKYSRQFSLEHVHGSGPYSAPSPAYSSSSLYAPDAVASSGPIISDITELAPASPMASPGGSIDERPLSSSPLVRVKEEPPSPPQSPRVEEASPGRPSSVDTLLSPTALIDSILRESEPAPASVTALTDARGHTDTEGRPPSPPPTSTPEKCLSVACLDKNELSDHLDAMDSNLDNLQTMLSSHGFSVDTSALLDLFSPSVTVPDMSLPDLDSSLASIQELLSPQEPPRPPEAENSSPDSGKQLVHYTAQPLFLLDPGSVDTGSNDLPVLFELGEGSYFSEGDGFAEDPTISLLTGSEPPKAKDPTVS

For ACTGTT, the binding signal with FEV was 1.1 fold enrichment (6-mer frequency, TF over GST control); with ETV5, 1.1 fold enrichment (6-mer frequency, TF over GST control); with HSF1 it was 1.03 fold enrichment (6-mer frequency, TF over GST control); with ELF4, 1.2 fold enrichment (6-mer frequency, TF over GST control); with ELK4, 1.09 fold enrichment (6-mer frequency, TF over GST control); with ETV2, 1.23 fold enrichment (6-mer frequency, TF over GST control). For the same sequence, the binding signal is 1.03 fold enrichment (6-mer frequency, TF over GST control) with ELF3 and 1.12 fold enrichment (6-mer frequency, TF over GST control) with ETV1.

For the sequence GGTATA, the binding signal with FEV is 1.08 fold enrichment (6-mer frequency, TF over GST control); with ETV5, 1.1 fold enrichment (6-mer frequency, TF over GST control); in the test with HSF1, 1.08 fold enrichment (6-mer frequency, TF over GST control); with ELF4 it was 1.08 fold enrichment (6-mer frequency, TF over GST control); with ELK4 it was 1.1 fold enrichment (6-mer frequency, TF over GST control); with ETV2, 1.05 fold enrichment (6-mer frequency, TF over GST control). For the same sequence, the binding signal in the test with CRX is 1.02 fold enrichment (6-mer frequency, TF over GST control); in the test with ETV1, 1.11 fold enrichment (6-mer frequency, TF over GST control).

With TAGTGC, the binding signal was 1.02 fold enrichment (6-mer frequency, TF over GST control) with FEV; 1.08 fold enrichment (6-mer frequency, TF over GST control) in the test with ETV5; 1.02 fold enrichment (6-mer frequency, TF over GST control) in the test with HSF1; 1.04 fold enrichment (6-mer frequency, TF over GST control) in the test with ELK4; 1.02 fold enrichment (6-mer frequency, TF over GST control) with ETV2; 1.03 fold enrichment (6-mer frequency, TF over GST control) with ELF3. In addition, the binding signal in the test with CRX was 1.16 fold enrichment (6-mer frequency, TF over GST control); with ETV1 it was 1.09 fold enrichment (6-mer frequency, TF over GST control).

Regarding AATGGA, the binding signal with FEV was 1.09 fold enrichment (6-mer frequency, TF over GST control); in the test with ETV5, 1.05 fold enrichment (6-mer frequency, TF over GST control); with HSF1 it was 1.12 fold enrichment (6-mer frequency, TF over GST control); in the test with ELF4, 1.08 fold enrichment (6-mer frequency, TF over GST control); with ELF3 it was 1.05 fold enrichment (6-mer frequency, TF over GST control); with ETV1, 1.07 fold enrichment (6-mer frequency, TF over GST control).

For GCCTCC, the binding signal was 1.32 fold enrichment (6-mer frequency, TF over GST control) in the test with FEV; 1.31 fold enrichment (6-mer frequency, TF over GST control) with ETV5; 1.38 fold enrichment (6-mer frequency, TF over GST control) with SPIC; 1.34 fold enrichment (6-mer frequency, TF over GST control) in the test with ELF4; 1.22 fold enrichment (6-mer frequency, TF over GST control) in the test with ELK4; 1.29 fold enrichment (6-mer frequency, TF over GST control) with ETV2. Moreover, the binding signal with ELF3 was 1.24 fold enrichment (6-mer frequency, TF over GST control); in the test with CRX, 1.03 fold enrichment (6-mer frequency, TF over GST control); with ETV1, 1.25 fold enrichment (6-mer frequency, TF over GST control).

Regarding CCTGTA, the binding signal was 1.2 fold enrichment (6-mer frequency, TF over GST control) in the test with FEV; 1.26 fold enrichment (6-mer frequency, TF over GST control) with ETV5; 1.23 fold enrichment (6-mer frequency, TF over GST control) with SPIC; 1.25 fold enrichment (6-mer frequency, TF over GST control) with ELF4; 1.16 fold enrichment (6-mer frequency, TF over GST control) in the test with ELK4; 1.21 fold enrichment (6-mer frequency, TF over GST control) with ETV2. Also, the binding signal is 1.09 fold enrichment (6-mer frequency, TF over GST control) with ELF3; 1.04 fold enrichment (6-mer frequency, TF over GST control) with CRX; 1.3 fold enrichment (6-mer frequency, TF over GST control) with ETV1.

For CGGTTT, the binding signal was 1.44 fold enrichment (6-mer frequency, TF over GST control) with FEV; 1.21 fold enrichment (6-mer frequency, TF over GST control) in the test with ETV5; 1.23 fold enrichment (6-mer frequency, TF over GST control) with SPIC; 1.21 fold enrichment (6-mer frequency, TF over GST control) in the test with ELF4; 1.23 fold enrichment (6-mer frequency, TF over GST control) in the test with ELK4; 1.11 fold enrichment (6-mer frequency, TF over GST control) in the test with ETV2. In addition, the binding signal was 1.24 fold enrichment (6-mer frequency, TF over GST control) with ELF3; 1.05 fold enrichment (6-mer frequency, TF over GST control) with CRX; 1.32 fold enrichment (6-mer frequency, TF over GST control) with ETV1.

Turning to TGATGT, the binding signal with FEV was 1.26 fold enrichment (6-mer frequency, TF over GST control); with ETV5, 1.22 fold enrichment (6-mer frequency, TF over GST control); with SPIC it was 1.11 fold enrichment (6-mer frequency, TF over GST control); in the test with ELF4, 1.32 fold enrichment (6-mer frequency, TF over GST control); with ELK4, 1.31 fold enrichment (6-mer frequency, TF over GST control); with ETV2, 1.26 fold enrichment (6-mer frequency, TF over GST control). Besides, the binding signal is 1.21 fold enrichment (6-mer frequency, TF over GST control) in the test with ELF3; 1.05 fold enrichment (6-mer frequency, TF over GST control) with CRX; 1.26 fold enrichment (6-mer frequency, TF over GST control) with ETV1.

These data come from PMC7862700, “An all-to-all approach to the identification of sequence-specific readers for epigenetic DNA modifications on cytosine”.
